The campaign covered roughly 10,000 compounds. About 25 (0.2%) were called active.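 How the source made its calls: active means compound among top-ranked inhibitors of TNF-induced VCAM-1 adhesion protein staining, with the hit upheld by image or statistical review; inactive means the rest, including hits rejected on review.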 This excerpt belongs to a sample that is enriched for actives.
Test: suppression of endothelial VCAM-1 upregulation – cell-based, plate reader, pooled HUVEC, TNFa stimulus (AID 454)
Conditions: HUVEC TNFa-induced VCAM-1 surface immunofluorescence; stronger effect = higher value,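 compound tested at 5 µM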

inhibition, active:
CS(=O)(=O)c1ncc(Cl)c(C(=O)Nc2ccc(N3CCOCC3)cc2)n1 97.8%, S=C(NCC1CCCO1)n1nnc2ccccc21 (stereo not given) 104%, Clc1ccc(C2=Nn3c(nnc3-c3n[nH]c4c3CCC4)SC2)cc1Cl 106%, CCCCc1oc2ccccc2c1C(=O)c1cc(I)c(OCCN(CC)CC)c(I)c1 85.9%, CO[C@H]1C[C@@H]2CC[C@@H](C)[C@@](O)(O2)C(=O)C(=O)N2CCCC[C@H]2C(=O)O[C@H]([C@H](C)C[C@@H]2CC[C@@H](O)[C@H](OC)C2)CC(=O)[C@H](C)C=C(C)[C@@H](O)[C@@H](OC)C(=O)[C@H](C)C[C@H](C)C=CC=CC=C1C 88.8%

inhibition, inactive:
O=C(CN(c1ccc(F)cc1)S(=O)(=O)c1ccc2c(c1)OCCO2)Nc1cccnc1, O=C1c2ccccc2C(Nc2ccc(-c3nc4ccccc4[nH]3)cc2)N1Cc1ccco1 (stereo not given), Cc1cc(NC(=O)CSc2nnc(COc3cccc(C)c3C)n2Cc2ccco2)no1, COC(=O)C1=C(C)NC(=O)C1(NC(=O)c1cccnc1)C(F)(F)F (stereo not given), Cc1nnc(SCC(=O)N2c3ccccc3CC2C)s1 (stereo not given), CC1=C(C(N)=O)C(c2ccc(Cl)cc2Cl)n2ncnc2N1 (stereo not given), Cc1cc(NC(=O)c2cc(-c3ccco3)on2)n(-c2ccccc2)n1, Cc1cc(C)n2nc[n+](C)c2n1, Cc1ccc2nc(C3CCN(CC(=O)N4CCCCCC4)CC3)[nH]c2c1, CC(=O)Nc1nc(C)c(-c2csc(Nc3ccc(O)cc3)n2)s1, CCOC(=O)N1CCN(S(=O)(=O)c2cc(Cl)ccc2Cl)CC1, CS(=O)(=O)N1CCCC(C(=O)NCc2ccccc2Cl)C1 (stereo not given), Cn1c(=O)cc(OCCCC(=O)Nc2ccc3c(c2)OCCO3)c2ccccc21, COc1ccc(CCNc2nc(N3CCOCC3)nc(N3CCOCC3)n2)cc1OC, CCCn1c(NC(=O)C2COc3ccccc3O2)nc2ccccc21 (stereo not given), CCOc1cc2[nH]c(=S)n(CC3CCCO3)c(=O)c2cc1OCC (stereo not given), COc1ccc(-c2cc(C(F)(F)F)nc(SCCC(=O)N3CCOCC3)n2)cc1, O=S1(=O)C=C(Sc2nc3ccccc3s2)c2ccccc21 110%, Cc1ccc(-c2nc3cnccn3c2Nc2ccc3c(c2)OCO3)o1, S=c1[nH]nc(-c2ccco2)n1-c1cccc2ccccc12, CCOCCn1c(CN2CCC(Cc3ccccc3)CC2)nc2c1c(=O)n(C)c(=O)n2C, CN1C(=O)C(CC(=O)N2CCN(C(c3ccccc3)c3ccccc3)CC2)N(C)C1=O (stereo not given), CCN(CC(=O)Nc1ccc2c(c1)CCC2)Cc1nc2ccccc2c(=O)[nH]1, CCCCNC(=O)OC(C)CNC(=O)Oc1cccc(C)c1 (stereo not given), O=C(Cn1nc(-c2ccc(Cl)cc2)ccc1=O)NCCCN1CCN(Cc2ccccc2)CC1, COC(=O)C1=C(C)N(c2ccc(C(=O)OC)cc2)C(=O)C1, Cc1[nH]n(C(N)=S)c(=O)c1C(c1ccccc1)C(C#N)C#N (stereo not given), O=C1CC(N2CCOCC2)C(=O)N1c1ccccc1Cl (stereo not given), O=C(Cn1cnc2ccccc2c1=O)NCCC(=O)N1CCN(c2ccccc2)CC1, Nc1nc(SCc2ccc(Cl)cc2Cl)n[nH]1, CCOC(=O)c1nn(-c2sc(C(=O)OC)c(C)c2C(=O)OC)cc1O, Cc1nnc(SCC(=O)NCc2ccccc2)s1, Cc1cc(O)c(C2(C(F)(F)F)NCCNC2=O)cc1C (stereo not given), COCCn1c(COc2ccc(Cl)cc2)nnc1SCC(N)=O, CC1CCN(C(=O)CN2C(=O)C(C)(C)Oc3ccc(C(=O)NC4CCCC4)cc32)CC1, CCOC(=O)c1ccccc1NC(=O)c1ccc2c(=O)n3c(nc2c1)CCCCC3, OCCn1c(-c2ccc3c(c2)OCO3)csc1=Nc1ccccc1, O=C(Nc1ccc2c(c1)OCCO2)C1CCCN1S(=O)(=O)c1cccc2cccnc12 (stereo not given), Cc1ccc2nc(NC(=O)Cn3cc4c(n3)CCCCC4)sc2c1, COc1ccc(CN2C(=O)[C@@H]3C(c4ccc(F)cc4)=NO[C@@H]3C2=O)cc1, CCC(=O)N[C@@H]1CC(C(C)(C)NC(=O)CC)CC=C1C (stereo not given in full), C[C@]12CC[C@H]3[C@@H](CCC4=CC(=O)CC[C@@]43C)[C@@H]1CC[C@@H]2C(=O)CO, CC(=O)OCC(=O)[C@H]1CC[C@H]2[C@@H]3CCC4=CC(=O)CC[C@]4(C)[C@H]3CC[C@]12C, COc1ccc(CNc2oc(-c3cccc4ccccc34)nc2C#N)cc1, O=C(NCCC1=CCCCC1)c1cc2c(s1)CS(=O)(=O)C2, COc1ccc(N(CC(=O)Nc2cc(C)ccc2C)S(=O)(=O)c2c(C)nn(C)c2C)cc1, CCN(CC)CCOC(=O)c1c(C)oc2ccc(O)cc12, CCOc1cc(-c2nc3ccccn3c2NCC2CCCO2)ccc1O (stereo not given), CCOc1cccc(Oc2ccc(C(F)(F)F)cn2)c1, Cc1ccc(S(=O)(=O)N2CCCC2)cc1S(=O)(=O)N1CCCC1, COc1ccc(C(=O)N2CCN(c3nc4cc(C)ccc4cc3C#N)CC2)c(OC)c1, COc1ccccc1NC(=O)N1CCN(c2cccc(C(F)(F)F)c2)CC1, C#CCNc1c(C)c(C)nc2ncnn12, CCOC(=O)C(C(C)=O)c1nc(C)nc2c1nnn2Cc1ccccc1Cl (stereo not given), O=c1[nH]c2sc3c(c2c2nncn12)CCCC3

— PubChem BioAssay AID454 (Sanford-Burnham Center for Chemical Genomics, 2006)
